A number with no mark means an inactive call. Results filed as inconclusive are left out. Active and inactive are the calls of the source. Unless noted, calls come from the whole dose curve; as a rule, active = well fitted curve in the direction sought with a large enough effect in the repeat runs; inconclusive = weak or mixed curves; inactive = no such curve, though single readings can be large; an effect the other way counts as inactive or inconclusive.

Consider 18 compounds from PubChem BioAssay (Tox21).

A short description of assay [1]: qHTS assay to identify small molecule antagonists of the androgen receptor (AR) signaling pathway using the MDA cell line in the presence of 0.5 nM R1881 - cell viability counter screen (AID 1259242). Note: nearly all actives have a fitted effect of over 45% in size. An outline of the steps:
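Concentration-response screen of compounds for toxicity in MDA-kb2 reporter cells: 16 hr at 37C with 0.5 nM R1881, endpoint live-cell protease fluorescence measured in the reporter wells.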
(In general: Quantitative high-throughput screening tests each substance at several concentrations.)

Assay [2] in a line: qHTS assay to identify small molecule phospholipidosis (PLD) inducers (AID 1259344; active = well fitted curve in the direction sought with a large enough effect; an effect the other way counts as inactive or inconclusive). An outline of the steps:
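Read-out is LipidTOX Red fluorescence (ex 595/em 615) imaged in HepG2 cells after 24 h compound exposure at 37 C, with Hoechst nuclear counterstain (ex 352/em 461) allowing per-cell normalisation.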

The nature of assay [3]: qHTS assay to identify small molecule agonists of the sonic hedgehog signaling (Shh) pathway - cell viability counter screen (AID 1259366). Note: nearly all actives have a fitted effect of over 50% in size. An outline of the steps:
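Stable Gli1-Luc NIH/3T3 clone, 2,000 cells/well. Compound exposure 24hr at 37C. Read-out: CellTiter-Fluor fluorescence.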

Assay [4] is described as follows: qHTS assay to identify small molecule antagonists of the sonic hedgehog signaling (Shh) pathway - cell viability counter screen (AID 1259367). Note: nearly all actives have a fitted effect of over 55% in size. Summed up: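 Fluorescence read-out (CellTiter-Fluor, 1 hr at 37C) taken after 23 hr compound treatment of 3T3 Gli1-Luc cells stimulated with conditioned medium. Cells were seeded at 2,000 per well and pre-incubated 4 hr.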

The nature of assay [5]: qHTS assay to identify small molecule agonists of the sonic hedgehog signaling (Shh) pathway (AID 1259368; calls by dose curve;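 note: NIH/3T3-derived 3T3Gli1-Luc cells carrying a stable Gli1-driven firefly luciferase reporter; series mostly up to about 92 µM; nearly all actives have a fitted effect of over 15% in size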). Summed up:
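Hedgehog pathway agonism scored by increased firefly luciferase luminescence in 3T3Gli1-Luc cells treated 24 hr at 37 C; detection used a 30 min room-temperature reagent incubation.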

A short description of assay [6]: qHTS assay to identify small molecule antagonists of the sonic hedgehog signaling (Shh) pathway (AID 1259369; calls by dose curve; note: nearly all actives have a fitted effect of over 45% in size; note: potency is the fitted concentration of half-maximal effect). Summed up:
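NIH/3T3 stable Gli1-Luc clone, 2,000 cells/well, 4hr settle; cpd + conditioned medium 24hr; Luc reagent 30min RT; luminescence.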

The nature of assay [7]: qHTS assay to identify small molecule HDAC inhibitors (AID 1259364). For activity change, negative = inhibition: top concentration of the series differs between compounds. Note: potency is the fitted concentration of half-maximal effect.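 Note: wild-type HCT-116 cells with endogenous class I/II HDAC activity; nearly all actives have a fitted effect of over 45% in size.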 Summed up: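 Screening used wild-type human colon HCT-116 cells incubated overnight, dosed with compounds for 2 hours, and assayed with a homogeneous luminogenic HDAC I/II reagent for 30 minutes at room temperature.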
Assay [8] can be described thus: qHTS assay to identify small molecule HDAC inhibitors - cell viability counter screen (AID 1259365). Note: series mostly up to about 92 µM; nearly all actives have a fitted effect of over 50% in size. Summed up:
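Cytotoxicity was gauged in wild-type HCT-116 cells after a brief 2hr treatment with DMSO-dissolved compounds at 37C and 5% CO2, using CellTiter-Glo luminescence developed for 30min at room temperature.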
% is set by controls: 0 for no effect and ±100 for the full control effect.

On to `CC(=O)OCC(=O)[C@@]1(O)[C@H](C)C[C@H]2[C@@H]3CCC4=CC(=O)C=C[C@]4(C)[C@@]3(F)[C@@H](O)C[C@@]21C`, for which the result in assay [1], in assay [2] and in assay [5] was inactive. The Potency entry in assay [3], in assay [4] and in assay [6] was “inactive” throughout.
In the case of `NCCCC[C@H](N[C@@H](CCc1ccccc1)C(=O)O)C(=O)N1CCC[C@H]1C(=O)O`, the outcome in assay [1], in assay [2], in assay [8] and in assay [5] was inactive. Also, the Potency result in assay [7], in assay [3], in assay [4] and in assay [6] was “inactive” each time.
With `O=C(O)CNC(=O)c1ccccc1`, the result in assay [1], in assay [2], in assay [8] and in assay [5] was inactive. In addition, the Potency entry in assay [7], in assay [3] and in assay [6] was “inactive” each time.
As for `CCCCc1nc(Cl)c(CO)n1Cc1ccc(-c2ccccc2-c2nn[nH]n2)cc1`, the result in assay [1], in assay [2] and in assay [5] was inactive. Moreover, the Potency entry in assay [7], in assay [3] and in assay [4] was “inactive” each time. In addition, the Potency in assay [6] is 596 nM (active).
For the compound `COc1c(N2CCNC(C)C2)c(F)cc2c(=O)c(C(=O)O)cn(C3CC3)c12` (stereo not given), the result in assay [1], in assay [2], in assay [8] and in assay [5] was inactive. The Potency result in assay [3] and in assay [4] was “inactive” throughout.
Regarding `CC1=C(C/C=C(\C)CCC[C@H](C)CCC[C@H](C)CCCC(C)C)C(=O)c2ccccc2C1=O`, the outcome in assay [1], in assay [2], in assay [8] and in assay [5] was inactive. The Potency entry in assay [7], in assay [3], in assay [4] and in assay [6] was “inactive” each time.
Consider `NC(=O)N[C@@H](CCC(=O)O)C(=O)O`, for which the result in assay [1], in assay [2], in assay [8] and in assay [5] was inactive. The Potency entry in assay [7], in assay [3], in assay [4] and in assay [6] was “inactive” throughout.
Take `Cc1nc(C2CCCCC2)c(-c2ccc(S(N)(=O)=O)c(F)c2)o1`: the result in assay [1], in assay [8] and in assay [5] was inactive. The Potency entry in assay [7], in assay [3], in assay [4] and in assay [6] was “inactive” throughout.
Consider `COC(=O)C1=C(C)NC(C)=C(C(=O)OC(C)C)C1c1cccc2nonc12` (stereo not given), for which the result in assay [1], in assay [2], in assay [8] and in assay [5] was inactive. Also, in assay [7], the Potency result is “inactive”.
On to `COc1ccccc1OCC1CNC(=O)O1` (stereo not given), for which the outcome in assay [1], in assay [8] and in assay [5] was inactive. Also, in assay [2], the PLD induction was 3.13% [at 7.66 µM]. Further, the Potency result in assay [7], in assay [3] and in assay [6] was “inactive” in each case.
Turning to `COc1cc(C(=O)NCc2ccc(OCCN(C)C)cc2)cc(OC)c1OC`, the outcome in assay [1], in assay [2] and in assay [5] was inactive. The Potency entry in assay [7], in assay [3], in assay [4] and in assay [6] was “inactive” each time.
In the case of `C1CCC2=NCCCN2CC1`, the result in assay [1], in assay [8] and in assay [5] was inactive. Moreover, the Potency entry in assay [7], in assay [3] and in assay [4] was “inactive” in each case.
In the case of `CC(C)(C#N)Nc1nc(Cl)nc(NC2CC2)n1`, the outcome in assay [1], in assay [8] and in assay [5] was inactive. Moreover, the Potency entry in assay [7], in assay [3] and in assay [4] was “inactive” in each case. The Potency in assay [6] is 243 nM (active).
For `CN1CCN(c2cc3c(nn2)Oc2ccccc2N3C)CC1`, the viability change, negative = cytotoxic was 0.195% [at 19 µM] in assay [1], 8.2% [at 19 µM] in assay [3] and 0.668% [at 19 µM] in assay [4]. The result in assay [2] was inactive. For the same compound, in assay [7], the Potency was 4610 nM (active). In assay [8], the activity change, negative = cytotoxicity is 2.56% [at 19 µM]. Further, in assay [5], the activity change was 5.44% [at 18.9 µM]. Also, in assay [6], the activity change, negative = inhibition is -8.36% [at 19 µM].
As for `COc1cc(C)nc(-n2nc(C)cc2OC)n1`, the outcome in assay [1], in assay [2], in assay [8] and in assay [5] was inactive. Also, the Potency entry in assay [3] and in assay [6] was “inactive” each time.
`NC(=O)N1c2ccccc2CC(=O)c2ccccc21`: the result in assay [1], in assay [2] and in assay [5] was inactive. For the same compound, the Potency entry in assay [7] and in assay [3] was “inactive” each time.
Consider `CC1(C)[C@@H]2CC[C@@]1(C)[C@H](O)C2`, for which the result in assay [1], in assay [8] and in assay [5] was inactive. In addition, the Potency entry in assay [3], in assay [4] and in assay [6] was “inactive” throughout.
As to `CC12CCC(C(=O)C1=O)C2(C)C` (stereo not given), the result in assay [1], in assay [8] and in assay [5] was inactive. Moreover, the Potency entry in assay [7], in assay [3] and in assay [6] was “inactive” throughout.
